This passage reports binding signal results from paper PMC7862700, “An all-to-all approach to the identification of sequence-specific readers for epigenetic DNA modifications on cytosine”.

Holding throughout (experiment): DAPPL (digital affinity profiling via proximity ligation, sequencing); 10 mM Tris-HCl pH 7.5, 50 mM NaCl, 1 mM DTT, 4% glycerol, room temperature, 30 min; GST-TFs on glutathione beads, 16-mer random dsDNA library, 0.1% formaldehyde crosslink after washing; high values mean tight binding
What all share (conditions): protein: recombinant; tags: N-terminal GST; dsDNA, one strand shown

Assay [1] has as its target T1, SPIC (Homo sapiens, UniProt Q8N5J4 1-248).
T1 sequence: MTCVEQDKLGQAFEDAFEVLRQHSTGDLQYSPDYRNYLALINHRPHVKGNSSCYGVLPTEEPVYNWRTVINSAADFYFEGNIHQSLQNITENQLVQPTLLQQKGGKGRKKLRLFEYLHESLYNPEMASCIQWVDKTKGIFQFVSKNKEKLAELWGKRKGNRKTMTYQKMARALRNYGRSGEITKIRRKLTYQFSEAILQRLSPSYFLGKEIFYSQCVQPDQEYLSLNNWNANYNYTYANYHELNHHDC
A digest of the protocol:
(§1)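 Beads coated with glutathione captured GST-fused human transcription factors that had been expressed in yeast, and the factors were then given DNA barcodes and pooled with a tag-only sample. The pools were incubated with 200 nmole of a random double-stranded 16-mer DNA library in Tris/NaCl/DTT/glycerol buffer for 30 min at room temperature, washed, crosslinked with 0.1% formaldehyde and proximity-ligated with BsaI/T4 ligase at 37 °C for 1 h. PCR amplification and Illumina NextSeq500 sequencing came last. Binding signal is each hexamer's read frequency for a factor divided by its frequency for the tag-only sample.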

Assay [2] has as its target T2, ETV3 (Homo sapiens, UniProt P41162-2 1-143).
T2 sequence: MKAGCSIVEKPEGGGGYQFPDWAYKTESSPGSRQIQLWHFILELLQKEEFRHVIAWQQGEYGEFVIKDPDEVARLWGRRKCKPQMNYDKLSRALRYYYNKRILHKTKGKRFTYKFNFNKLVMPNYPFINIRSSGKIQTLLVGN
A digest of the protocol: as §1

Assay [3] deals with ELF1 (Homo sapiens, UniProt P32519 1-619). Summed up:
as §1

Assay [4] addresses SPIB (Homo sapiens, UniProt Q01892 1-262). Summed up: as §1
Assay [5] concerns the target T3, ELK4 (Homo sapiens, UniProt P28324-2 1-405).
T3 sequence: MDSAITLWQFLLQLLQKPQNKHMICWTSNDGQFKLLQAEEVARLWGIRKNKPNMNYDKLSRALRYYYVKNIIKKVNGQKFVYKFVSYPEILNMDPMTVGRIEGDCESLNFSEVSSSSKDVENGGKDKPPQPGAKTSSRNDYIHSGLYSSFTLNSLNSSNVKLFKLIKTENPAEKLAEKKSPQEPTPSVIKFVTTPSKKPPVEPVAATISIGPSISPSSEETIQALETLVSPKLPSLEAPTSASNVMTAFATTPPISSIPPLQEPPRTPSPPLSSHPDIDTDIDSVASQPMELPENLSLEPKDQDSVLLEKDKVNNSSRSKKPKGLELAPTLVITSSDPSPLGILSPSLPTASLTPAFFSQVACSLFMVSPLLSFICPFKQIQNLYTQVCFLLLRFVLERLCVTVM
Summed up:
as §1

In assay [6] the target is T4, ELF3 (Homo sapiens, UniProt P78545 1-371).
T4 sequence: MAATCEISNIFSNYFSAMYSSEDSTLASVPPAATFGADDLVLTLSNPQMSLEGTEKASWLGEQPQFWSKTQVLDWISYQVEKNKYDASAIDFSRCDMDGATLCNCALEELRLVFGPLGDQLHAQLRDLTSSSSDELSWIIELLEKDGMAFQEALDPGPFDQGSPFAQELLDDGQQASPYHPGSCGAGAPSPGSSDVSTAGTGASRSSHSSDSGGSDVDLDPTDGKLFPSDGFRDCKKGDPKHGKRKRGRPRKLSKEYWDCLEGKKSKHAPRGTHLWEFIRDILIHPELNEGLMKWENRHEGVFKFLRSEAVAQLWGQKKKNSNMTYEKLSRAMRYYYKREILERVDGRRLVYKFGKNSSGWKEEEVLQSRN
Summed up: as §1

For assay [7], the target named is T5, SPDEF (Homo sapiens, UniProt O95238 1-335).
T5 sequence: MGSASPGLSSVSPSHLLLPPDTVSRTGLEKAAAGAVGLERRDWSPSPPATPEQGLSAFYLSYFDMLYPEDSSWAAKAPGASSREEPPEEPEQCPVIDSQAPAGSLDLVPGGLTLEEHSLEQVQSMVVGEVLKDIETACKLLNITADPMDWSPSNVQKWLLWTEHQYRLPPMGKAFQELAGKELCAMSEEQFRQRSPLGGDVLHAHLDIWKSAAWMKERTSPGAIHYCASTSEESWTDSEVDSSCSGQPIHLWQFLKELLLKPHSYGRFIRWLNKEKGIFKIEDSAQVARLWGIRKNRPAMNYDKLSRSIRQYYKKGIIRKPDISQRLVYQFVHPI
A digest of the protocol: as §1

In assay [8] the target is T6, ETV7 (Homo sapiens, UniProt Q9Y603 1-341).
T6 sequence: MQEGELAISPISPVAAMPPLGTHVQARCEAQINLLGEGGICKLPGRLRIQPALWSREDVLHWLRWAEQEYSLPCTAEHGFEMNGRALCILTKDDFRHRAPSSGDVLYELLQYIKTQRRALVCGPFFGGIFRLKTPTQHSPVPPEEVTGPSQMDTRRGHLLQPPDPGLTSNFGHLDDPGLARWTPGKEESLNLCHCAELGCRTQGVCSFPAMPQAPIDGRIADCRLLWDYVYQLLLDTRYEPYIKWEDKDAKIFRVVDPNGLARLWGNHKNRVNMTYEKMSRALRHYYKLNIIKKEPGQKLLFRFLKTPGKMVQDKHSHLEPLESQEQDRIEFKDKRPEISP
A digest of the protocol:
as §1

The target of assay [9] is T7, GABPA (Homo sapiens, UniProt Q06546 1-454).
T7 sequence: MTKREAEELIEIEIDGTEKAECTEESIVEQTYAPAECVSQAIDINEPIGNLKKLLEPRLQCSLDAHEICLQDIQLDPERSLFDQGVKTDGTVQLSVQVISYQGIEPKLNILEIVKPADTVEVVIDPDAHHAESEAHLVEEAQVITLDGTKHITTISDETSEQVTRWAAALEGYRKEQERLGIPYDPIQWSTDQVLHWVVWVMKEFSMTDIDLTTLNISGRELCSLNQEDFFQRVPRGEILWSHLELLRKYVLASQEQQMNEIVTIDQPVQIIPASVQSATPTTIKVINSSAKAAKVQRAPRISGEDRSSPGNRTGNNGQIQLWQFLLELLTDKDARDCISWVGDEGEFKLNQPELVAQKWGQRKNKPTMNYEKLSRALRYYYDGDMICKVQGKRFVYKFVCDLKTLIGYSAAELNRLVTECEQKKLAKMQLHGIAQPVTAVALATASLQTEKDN
Summed up: as §1

The target of assay [10] is T8, EHF (Homo sapiens, UniProt Q9NZC4 1-300).
T8 sequence: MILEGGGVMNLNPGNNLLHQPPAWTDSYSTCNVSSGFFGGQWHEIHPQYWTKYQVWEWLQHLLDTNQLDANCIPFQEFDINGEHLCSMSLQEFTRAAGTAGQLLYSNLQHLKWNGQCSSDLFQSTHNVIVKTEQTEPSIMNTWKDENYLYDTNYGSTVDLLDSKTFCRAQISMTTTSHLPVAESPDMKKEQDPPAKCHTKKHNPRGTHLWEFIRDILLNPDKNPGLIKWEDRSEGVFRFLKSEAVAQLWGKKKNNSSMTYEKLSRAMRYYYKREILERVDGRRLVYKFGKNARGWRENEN
A digest of the protocol:
as §1

Assay [11] has as its target ETV6 (Homo sapiens, UniProt P41212 1-452). Summed up:
as §1

ETV6, sequence (P41212 whole entry): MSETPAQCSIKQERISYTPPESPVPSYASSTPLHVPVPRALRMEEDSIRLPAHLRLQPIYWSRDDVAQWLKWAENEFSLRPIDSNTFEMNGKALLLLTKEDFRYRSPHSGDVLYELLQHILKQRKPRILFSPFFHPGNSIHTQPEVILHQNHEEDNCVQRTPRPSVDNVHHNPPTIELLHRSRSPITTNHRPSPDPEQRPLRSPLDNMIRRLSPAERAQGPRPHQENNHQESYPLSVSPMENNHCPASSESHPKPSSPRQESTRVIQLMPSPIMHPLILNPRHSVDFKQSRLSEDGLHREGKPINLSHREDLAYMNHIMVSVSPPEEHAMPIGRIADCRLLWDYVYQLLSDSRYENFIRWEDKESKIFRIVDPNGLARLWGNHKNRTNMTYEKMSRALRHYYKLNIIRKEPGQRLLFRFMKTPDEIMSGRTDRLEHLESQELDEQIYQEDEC
ELF1, sequence (P32519 whole entry): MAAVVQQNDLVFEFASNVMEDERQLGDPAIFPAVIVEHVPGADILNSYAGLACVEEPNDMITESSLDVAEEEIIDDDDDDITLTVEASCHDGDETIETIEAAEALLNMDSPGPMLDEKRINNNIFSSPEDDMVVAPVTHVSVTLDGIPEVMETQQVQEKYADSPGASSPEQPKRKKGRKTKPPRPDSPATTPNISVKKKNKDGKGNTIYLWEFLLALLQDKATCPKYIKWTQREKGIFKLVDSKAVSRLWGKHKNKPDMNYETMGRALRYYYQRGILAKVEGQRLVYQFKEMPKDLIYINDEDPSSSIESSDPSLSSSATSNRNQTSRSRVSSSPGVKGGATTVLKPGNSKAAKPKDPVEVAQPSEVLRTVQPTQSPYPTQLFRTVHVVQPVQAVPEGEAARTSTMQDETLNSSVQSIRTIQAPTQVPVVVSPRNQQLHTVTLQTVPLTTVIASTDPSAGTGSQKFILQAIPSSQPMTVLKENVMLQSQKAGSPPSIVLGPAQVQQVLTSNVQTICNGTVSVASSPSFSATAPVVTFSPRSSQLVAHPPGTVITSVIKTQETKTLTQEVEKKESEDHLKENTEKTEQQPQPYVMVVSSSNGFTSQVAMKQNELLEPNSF
SPIB, sequence (Q01892 whole entry): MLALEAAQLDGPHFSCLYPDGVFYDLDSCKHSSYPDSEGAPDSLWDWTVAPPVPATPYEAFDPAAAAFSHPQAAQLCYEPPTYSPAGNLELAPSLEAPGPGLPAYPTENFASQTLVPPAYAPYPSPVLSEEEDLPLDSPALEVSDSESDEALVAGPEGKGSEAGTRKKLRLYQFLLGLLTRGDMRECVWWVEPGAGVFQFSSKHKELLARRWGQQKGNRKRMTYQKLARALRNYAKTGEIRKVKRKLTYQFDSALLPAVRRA

As to ATTCGG, the binding signal is 1.04 fold enrichment (6-mer frequency, TF over GST control) in assay [1] and 1.02 fold enrichment (6-mer frequency, TF over GST control) in [2].

Regarding TTGGAT, the binding signal in assay [3] was 1.01 fold enrichment (6-mer frequency, TF over GST control); in [4] it was 1.07 fold enrichment (6-mer frequency, TF over GST control); in assay [5], 1.04 fold enrichment (6-mer frequency, TF over GST control); in [6], 1.04 fold enrichment (6-mer frequency, TF over GST control); in assay [7] it was 1.13 fold enrichment (6-mer frequency, TF over GST control); in assay [8], 1.01 fold enrichment (6-mer frequency, TF over GST control).

With TTGGAA, the binding signal in [9] was 1.03 fold enrichment (6-mer frequency, TF over GST control); in assay [10], 1.04 fold enrichment (6-mer frequency, TF over GST control); in assay [6] it was 1.06 fold enrichment (6-mer frequency, TF over GST control); in [8], 1 fold enrichment (6-mer frequency, TF over GST control); in [11], 1.03 fold enrichment (6-mer frequency, TF over GST control).
